# From PubChem BioAssay
# ATXN2 expr inh – inhibitors of ATXN2 expression. HEK-293 ATXN2-luciferase reporter, luminescence, 24 h. Potency, µM (highest dose often 57 µM), inactives show at the highest dose activity change, negative = inhibition, most hits filed as inhibitors. 360,000 tested, 0.72% active; further: on the % scale 0 is the no-effect control and ±100 the full control effect; nearly all actives have a fitted effect of over 55% in size
#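 qHTS (up to 57 uM final) was run with 24 h compound exposure of reporter cells at 37 °C. Each well was multiplexed: SteadyGlo luminescence measured ATXN2-luciferase expression after a fluorogenic Gly-Phe-AFC viability readout (25 uM final).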
# HepG2 tox-1 – counter-screen for TGF-b inhibitors: cytotoxicity in HepG2 cells | HepG2 CAGA-GFP viability, ATP luminescence, 18 h | Potency, µM (doses to about 46.1 µM), for the others: top-dose activity change, negative = cytotoxicity, usual class: cytotoxic | 410,000 tested, 0.76% active
#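 CellTiter-Glo luminescence gave cytotoxicity after 18 hours at 37 degrees C. The cells were HepG2 CAGA-GFP in 1% FBS DMEM, stimulated with 500 pg/mL TGF-beta after compound addition. %Activity was normalised to no-cell wells (complete cell-killing) and DMSO (no toxicity), and curves were fitted and classified.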
# HTT aggregate – mutant huntingtin aggregation inhibition | PC12 HttQ103-GFP aggregates, Acumen cytometry, 40 h | Potency, µM (doses to about 46.1 µM), inactives show top-dose activity change, negative = inhibition, actives largely listed as inhibitors | 220,000 tested, 1.1% active | AID 1688; further: on the % scale 0 is the no-effect control and ±100 the full control effect; nearly all actives have a fitted effect of over 60% in size
#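 Ecdysone-promoter PC12 model expressing HTT exon 1 Q103 fused to GFP, induced by tebufenozide at 100 nM final. Compounds titrated; aggregates sized 1–25 µm scored on a 488 nm laser cytometer.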
# HTT cytoprotect – Huntington cell model cytoprotection by ATP luminescence; PC12 HTT-Q103 induced, cytoprotection, ATP luminescence, 40 h; Potency, µM (series often up to 56.4 µM), without a hit: cytoprotection (ATP increase), most hits filed as activators; 230,000 tested, 0.14% active; AID 1471; further: % of control where 0% means no effect; nearly all actives have a fitted effect of over 45% in size
#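 Compounds were screened for protection of PC12 cells against cell death after tebufenozide induction (100 nM final) of mutant Huntingtin exon 1 (Q103) fused to GFP.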
# ATXN viability – viability counter-screen for ATXN expression inhibitors; S2 cells (HEK-293 line with an ATXN2-luciferase reporter) viability, CellTiter-Fluor protease fluorescence, 24 h; Potency, µM (doses to about 56.7 µM), usual class: cytotoxic; 400,000 tested, 0.49% active; AID 651635; further: nearly all actives have a fitted effect of over 40% in size
# TGFb inhibitor – TGF-b pathway inhibition; HepG2 CAGA-GFP TGF-b/SMAD3 reporter, GFP fluorescence, 18 h; TGF-beta stimulated, 500 pg/mL final; Potency, µM (series often up to 46.1 µM), inactives show top-dose activity, negative = inhibition, usual class: inhibitors; 410,000 tested, 1.2% active; AID 588855; further: on the % scale 0 is the no-effect control and ±100 the full control effect; nearly all actives have a fitted effect of over 65% in size
#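 Per well, imaged GFP fluorescence of HEPG2 CAGA-GFP cells gives the signal; cells get compound, then TGF-beta (500 pg/mL final), 18 h at 37 degrees C; %Activity versus -TGF-beta and +DMSO controls.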
# TGFb confirm – confirmation of TGF-b signaling inhibitors in HepG2 reporter cells. shares compounds with TGFb inhibitor. HepG2 CAGA-GFP TGF-b reporter, GFP fluorescence, 18 h; cells stimulated with TGF-beta, 500 pg/mL. Potency, µM (series often up to 46.1 µM), without a hit: at the top dose activity, negative = inhibition, most hits filed as inhibitors. 1,600 tested, 63% active. AID 720534; further: on the % scale 0 is the no-effect control and ±100 the full control effect; nearly all actives have a fitted effect of over 65% in size
# HepG2 tox-2 – counter-screen for TGF-b inhibitors: cytotoxicity in HepG2 cells; shares compounds with TGFb inhibitor; HepG2 CAGA-GFP viability, ATP luminescence, 18 h; cells stimulated with TGF-beta, 500 pg/mL; Potency, µM (top dose mostly 46.1 µM), for the others: at the highest dose activity, negative = cytotoxicity, most hits filed as inhibitors; 1,600 tested, 27% active; AID 720535; further: on the % scale 0 is the no-effect control and ±100 the full control effect; nearly all actives have a fitted effect of over 70% in size
# CCL64 TGFb inh – blocks TGF-b signaling in CCL64 reporter cells | shares compounds with TGFb inhibitor | CCL64 CAGA-GFP reporter, TGF-b stimulated, GFP fluorescence, 18 h | Potency, µM (top dose mostly 46.1 µM), for the others: top-dose activity, negative = inhibition, actives largely listed as inhibitors | 1,600 tested, 41% active; further: nearly all actives have a fitted effect of over 65% in size
# COP TGFb inh – blocks TGF-b signaling in HepG2 COP reporter; shares compounds with TGFb inhibitor; HepG2 COP-GFP TGF-b reporter, GFP fluorescence, 18 h; cells stimulated by added recombinant TGF-beta; Potency, µM (titrated, usually from 46.1 µM), for the others: at the top dose activity, negative = inhibition, usual class: inhibitors; 1,600 tested, 3% active; further: nearly all actives have a fitted effect of over 70% in size
# * = called active by the depositor; i = inactive; ? = inconclusive; / = no result shown; [ ] = dose if it differs, or a comment. Compounds with a hit are over-represented: about 2.8% of the library has one in this group of screens. The call rests on the fitted dose curve; in most records, active means well fitted curve in the direction sought with a large enough effect; inconclusive means small, poorly fitted or top-dose-only effect, or another doubt; inactive means no such curve, though single readings can be large; an effect the other way counts as inactive or inconclusive. Potency means the concentration at half of the fitted maximal effect.
SMILES,ATXN2 expr inh,HepG2 tox-1,HTT aggregate,HTT cytoprotect,ATXN viability,TGFb inhibitor,TGFb confirm,HepG2 tox-2,CCL64 TGFb inh,COP TGFb inh
CCOc1cccc2sc(NC(=O)CCS(=O)(=O)c3ccccc3)nc12,-9%,-8%,/,/,i,14µM*,12µM*,23µM*,18µM*,?
Cc1ccc(-c2nnc3ccc(SCC(=O)c4ccccc4)nn23)cc1,/,11%,/,/,/,8%,/,/,/,/
O=C1NC[C@H](c2ccccc2)OC(=O)[C@@H](Cc2ccc(F)cc2)CC/C=C/C[C@H]1CC(=O)N(CCO)Cc1ccccc1,14µM*,/,/,/,11µM*,11µM*,21µM*,/,?,53%
C[C@H](CO)N1C[C@H](C)[C@H](CN(C)S(=O)(=O)c2cccs2)Oc2ccc(NC(=O)Nc3ccc4c(c3)OCO4)cc2CC1=O,-24%,2%,/,/,?,?,?,-24%,-16%,9%
COc1ccc2cc(CNCCOCCOCCNCc3ccc4cc(OC)ccc4c3)ccc2c1,?,4µM*,/,/,/,3.2µM*,-108%,21µM*,4.6µM*,?
CC(=O)N/C(=C/c1ccccc1)c1sc2ccccc2[n+]1CCCCI,/,3%,/,/,/,12%,/,/,/,/
CCc1nc2cc(C(=O)N(C)CC3CCCN(C)C3)cc(NC(=O)c3ccccc3OC)c2n1C (stereo unspecified),/,/,/,/,i,/,/,/,/,/
COc1ccccc1-c1cc(C(F)(F)F)nc(S(=O)(=O)CCCC(=O)N2CCOCC2)n1,?,-126%,-27%[9.22 µM],-84%,18µM*,2.2µM*,1.8µM*,21µM*,4.1µM*,?
O=C(CCNc1ccc(Br)cc1)c1cccc([N+](=O)[O-])c1,1%,13%,-3%,4%,i,13µM*,18µM*,-15%,-6%,15%
CCc1ccc(S(=O)(=O)Nc2c(NC3CCCCC3)c3ccccc3oc2=O)cc1,-12%,-25%,/,/,i,16µM*,?,-6%,13%,-6%
O=C(CCC(=O)N1CCSc2ccccc21)NCc1cccc(Cl)c1,-8%,-19%,/,/,i,?,?,-8%,7%,-1%
Cc1ccc(-c2nc3ccc(Br)cn3c2Cc2cccc(F)c2)cc1,68%,-11%,/,/,i,11µM*,?,-16%,?,-2%
COc1cc(CNc2ccc3[nH]c(=O)[nH]c3c2)cc(Cl)c1OCc1ccccc1F,-30%,-15%,/,/,?,-7%,/,/,/,/
CN=c1sc2c(n1C)C(=O)c1ccccc1C2=O,?,2.2µM*,/,/,/,1.4µM*,1.8µM*,2.6µM*,5.2µM*,4.6µM*
Cc1c(C(=O)Nc2ccc(Br)cc2)cnn1C,48%,-59%,-24%,-22%[10 µM],i,7%,/,/,/,/
COC(=O)c1ccc(COc2ccc3c(c2)CCC3)o1,80%,-5%,-3%[9.22 µM],-2%[10 µM],i,-3%,/,/,/,/
COCCNc1c2c(nc3c(-c4ccccc4)c(C)nn13)CCCC2,-23%,-39%,-31%,-31%,i,?,/,/,/,/
O=C(NNc1ccccn1)C(c1ccccc1)c1ccccc1,/,18%,0%,-16%,/,-2%,/,/,/,/
O=C(Nc1nc(-c2ccc(S(=O)(=O)N3CCOCC3)cc2)cs1)c1ccccc1,?,-30%,-26%,-29%,?,-19%,/,/,/,/
Cc1ccc(S(=O)(=O)/N=C2\C=C(Nc3ccc(O)cc3)C(=O)c3ccccc32)cc1,6.3µM*,3.2µM*,/,/,4µM*,1.3µM*,1.3µM*,2.3µM*,5.2µM*,?
O=C(N/N=C/c1cc(Cl)ccc1O)c1ccccc1Br,3.2µM*,-29%,2.5µM*,-153%,i,?,?,?,?,-2%
CC(C)OC(=O)[C@H](C)N[P@](=O)(OC[C@H]1O[C@@H](n2ccc(=O)[nH]c2=O)[C@](C)(F)[C@H]1O)Oc1ccccc1,-7%,/,/,/,/,/,/,/,/,/
O=C(c1ccco1)N1CCN(C(=O)C2CCCc3c2[nH]c2ccc(Cl)cc32)CC1 (stereo unspecified),27%,-34%,-8%,3%,i,1µM*,?,?,?,10%
CC1(C(=O)NCc2ccc3c(c2)OCO3)CCN1Cc1csc2ccccc12 (stereo unspecified),?,-34%,/,/,i,11µM*,16µM*,23µM*,3.7µM*,44%
Cc1ccc(-n2c(SCC(N)=O)nc3c(c2=O)C2(CCCC2)Cc2ccccc2-3)cc1,-24%,11%,?,3%[1.9 µM],i,8.9µM*,13µM*,15µM*,?,19%
Cc1cc(C)c(S(=O)(=O)NC2CC3CCC2C3)c(C)c1 (stereo unspecified),21%,-30%,/,/,i,?,?,-2%,-17%,-5%
CN1CCCN(C(=O)[C@@H]2C[C@@H](Sc3nc4ccccc4[nH]3)CN2Cc2ccc(-c3ccccc3)cc2)CC1,/,/,/,/,i,/,/,/,/,/
CCCCc1ccc(NC(=O)CN(C)CC(=O)Nc2ccccc2Cl)cc1,-10%,-33%,/,/,i,22µM*,?,3%,?,1%
